Outcome and AC50 data for four molecules are collected here from PubChem BioAssay (EPA / NIEHS).

Each structure is given as a SMILES string. Calls of active or inactive are those of the source. The calls were made as follows: active = hit-call score of the fitted dose curve at least 0.9, where 1 is the maximum; inactive = score below 0.9.

Read-out in assay [1]: Monocyte Chemoattractant Protein-1 (MCP1), CCL2 (gene 6347)
Nature of the assay: BSK_LPS_MCP1: BioMAP Diversity Plus: LPS Assay for Monocyte Chemoattractant Protein-1 (MCP1) Biomarker Activity (AID 2283081).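 As to AC50: secreted MCP-1 protein quantified by ELISA in culture supernatant.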 To be noted: primary human HUVEC with PBMC; actives raise or lower the signal. In short, it runs like this: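 ELISA read-out of MCP-1 after 24 h chemical dosing of a human umbilical vein endothelial cell/peripheral blood mononuclear cell co-culture stimulated with LPS. Gain or loss of signal fitted relative to DMSO controls.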

A short description of assay [2]: BSK_LPS_PGE2: BioMAP Diversity Plus: LPS Assay for Prostaglandin E2 (PGE2) Biomarker Activity (AID 2283082). To be noted: primary human HUVEC with PBMC; actives raise or lower the signal. In short, it runs like this: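 Compounds were added to the LPS co-culture of endothelium and PBMC, and PGE2 was measured by ELISA after 24 h. Responses in either direction were fitted with DMSO as baseline.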

Read-out in assay [3]: Macrophage colony-stimulating factor (MCSF), CSF1 (gene 1435)
As to the kind of experiment: BSK_LPS_MCSF: BioMAP Diversity Plus: LPS Assay for Macrophage colony-stimulating factor (MCSF) Biomarker Activity (AID 2283083). To be noted: primary human HUVEC with PBMC; actives raise or lower the signal. In a few lines: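 HUVEC + PBMC co-culture (human primary), 24 h post-dose; M-CSF by ELISA; gain/loss of signal fitted bidirectionally vs DMSO baseline.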

Read-out in assay [4]: Tissue Factor, F3 (gene 2152)
As to the kind of experiment: BSK_LPS_TissueFactor: BioMAP Diversity Plus: LPS Assay for Tissue Factor Biomarker Activity (AID 2283084). To be noted: primary human HUVEC with PBMC; actives raise or lower the signal. In a few lines: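 HUVEC/PBMC co-culture, LPS-activated; CD142 ELISA read 24 h post-dose; bidirectional curve fit vs DMSO negative control.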

Read-out in assay [5]: Tumor necrosis factor (Homo sapiens) (UniProt P01375)
As to the kind of experiment: BSK_LPS_TNFa: BioMAP Diversity Plus: LPS Assay for Tumour Necrosis Factor alpha (TNFa) Biomarker Activity (AID 2283085).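 As to AC50: TNFa protein level quantified by ELISA in the co-culture.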 To be noted: primary human HUVEC with PBMC; actives raise or lower the signal. In short, it runs like this: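 Cells (umbilical vein endothelium plus peripheral blood mononuclear cells) were dosed with chemical, incubated 24 h, then TNFa was quantified by ELISA; values derive from bidirectional fitting with DMSO as baseline.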

Read-out in another assay: CD38, CD38 (gene 952)
As to the kind of experiment: BSK_SAg_CD38: BioMAP Diversity Plus: SAg Assay for CD38 Biomarker Activity (AID 2283087). To be noted: primary human HUVEC with PBMC; actives raise or lower the signal. In short, it runs like this:
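CD38 quantified by ELISA (fluorescence) in a superantigen-activated endothelial cell–PBMC co-culture at 24 h post-dose. Activity fitted in both directions relative to DMSO; parallel SRB and Alamar Blue cytotoxicity read-outs.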

Read-out in the next assay: CD40, CD40 (gene 958)
Nature of the assay: BSK_SAg_CD40: BioMAP Diversity Plus: SAg Assay for CD40 Biomarker Activity (AID 2283088). To be noted: primary human HUVEC with PBMC; actives raise or lower the signal. In a few lines: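 HUVEC/PBMC co-culture, 24 h post-dose; CD40 by ELISA, fluorescence intensity; bidirectional fit vs DMSO negative control.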

Read-out in the next assay: CD69, CD69 (gene 969)
Nature of the assay: BSK_SAg_CD69: BioMAP Diversity Plus: SAg Assay for CD69 Biomarker Activity (AID 2283089).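 As to AC50: cell surface CD69 protein quantified by ELISA with fluorescence detection.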 The settings on record: primary human HUVEC with PBMC; actives raise or lower the signal. In short, it runs like this:
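HUVEC co-cultured with PBMC were dosed with chemical, and CD69 was measured by ELISA with fluorescence read-out 24 h later. Bidirectional curve fitting used DMSO as negative control and activity baseline.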

Read-out in assay [6]: Monocyte Chemoattractant Protein-1 (MCP1), CCL2 (gene 6347)
As to the kind of experiment: BSK_SAg_MCP1: BioMAP Diversity Plus: SAg Assay for Monocyte Chemoattractant Protein-1 (MCP1) Biomarker Activity (AID 2283090). The settings on record: primary human HUVEC with PBMC; actives raise or lower the signal. In a few lines:
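Values derive from bidirectional fitting of ELISA-measured MCP1 against DMSO controls. Readings were taken 24 h after dosing human vascular endothelial cells co-cultured with peripheral blood mononuclear cells under superantigen stimulation.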

Read-out in assay [7]: E-selectin (Homo sapiens) (UniProt P16581)
As to the kind of experiment: BSK_SAg_Eselectin: BioMAP Diversity Plus: SAg Assay for Eselectin Biomarker Activity (AID 2283091). To be noted: primary human HUVEC with PBMC; actives raise or lower the signal. In a few lines: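 E-selectin ELISA readout at 24 h post-dosing in human umbilical vein endothelial cell/PBMC co-culture; gain or loss of signal fitted relative to DMSO baseline.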

Read-out in assay [8]: Monokine induced gamma interferon (MIG), CXCL9 (gene 4283)
Nature of the assay: BSK_SAg_MIG: BioMAP Diversity Plus: SAg Assay for Monokine induced gamma interferon (MIG) Biomarker Activity (AID 2283092). To be noted: primary human HUVEC with PBMC; actives raise or lower the signal. In short, it runs like this: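 HUVEC plus human PBMC co-culture, chemicals dosed and MIG (CXCL9) quantified by ELISA at 24 h. Bidirectional curve fitting against DMSO as negative control and baseline, so both gain and loss of signal count as activity.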

Assay [9] can be described thus: BSK_SAg_PBMCCytotoxicity: PBMC Cytotoxicity Assessment in the BioMAP Diversity Plus: SAg Assay (AID 2283093).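 Also: PBMC viability measured as Alamar Blue reduction fluorescence at 546/580 nm; fitted both ways against DMSO so a hit may be loss or gain of signal.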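 As to AC50: PBMC superantigen activated with SEB plus TSST-1 one hour after compound addition.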 To be noted: primary human HUVEC with PBMC. In short, it runs like this: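 Alamar Blue reduction (6 h, ex/em 546/580 nm) read after 90 h culture of PBMC pre-dosed 1 h then stimulated with SEB plus TSST-1, 20 ng/mL each. Gain or loss of signal fitted relative to DMSO.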

Read-out in assay [10]: Interleukin-8 (IL8), CXCL8 (gene 3576)
Nature of the assay: BSK_SAg_IL8: BioMAP Diversity Plus: SAg Assay for Interleukin-8 (IL8) Biomarker Activity (AID 2283094). The settings on record: primary human HUVEC with PBMC; actives raise or lower the signal. In a few lines: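 Chemicals were dosed onto a human endothelial–PBMC co-culture, and IL-8 was quantified by ELISA after 24 h. Both increases and decreases were fitted relative to DMSO.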

The nature of assay [11]: BSK_SAg_Proliferation: Cell Proliferation Assessment in the BioMAP Diversity Plus: SAg Assay (AID 2283095).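 Also: relative cell number as total protein by SRB absorbance in sub-confluent culture.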 To be noted: primary human HUVEC with PBMC. In short, it runs like this:
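Absorbance of sulforhodamine B at 560 nm reports total protein in a human vascular endothelial/PBMC co-culture after 96 h chemical exposure. Gain or loss of signal is fitted in both directions against DMSO.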

Read-out in assay [12]: Vascular cell adhesion molecule 1 (VCAM1), VCAM1 (gene 7412)
As to the kind of experiment: BSK_LPS_VCAM1: BioMAP Diversity Plus: LPS Assay for Vascular cell adhesion molecule 1 (VCAM1) Biomarker Activity (AID 2283086). To be noted: primary human HUVEC with PBMC; actives raise or lower the signal. In short, it runs like this:
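Cells are dosed in an LPS-stimulated endothelial/mononuclear co-culture and, after 24 h, VCAM-1 is quantified by ELISA. Activity in either direction is fitted relative to the DMSO negative control.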

Assay [13] in a line: BSK_SAg_SRB: Viability Assessment in the BioMAP Diversity Plus: SAg Assay (AID 2283096).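 Also: cells read one day after compound addition; hits may be either gain or loss of signal compared with DMSO.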 To be noted: primary human HUVEC with PBMC. In short, it runs like this: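 SRB absorbance at 560 nm served as the viability read-out. Cells (HUVEC plus peripheral blood mononuclear cells) were TCA-fixed and stained 24 h post-dosing; activity fitted in both directions against DMSO controls.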

Sequence of E-selectin (Homo sapiens) (P16581 whole entry, looked up): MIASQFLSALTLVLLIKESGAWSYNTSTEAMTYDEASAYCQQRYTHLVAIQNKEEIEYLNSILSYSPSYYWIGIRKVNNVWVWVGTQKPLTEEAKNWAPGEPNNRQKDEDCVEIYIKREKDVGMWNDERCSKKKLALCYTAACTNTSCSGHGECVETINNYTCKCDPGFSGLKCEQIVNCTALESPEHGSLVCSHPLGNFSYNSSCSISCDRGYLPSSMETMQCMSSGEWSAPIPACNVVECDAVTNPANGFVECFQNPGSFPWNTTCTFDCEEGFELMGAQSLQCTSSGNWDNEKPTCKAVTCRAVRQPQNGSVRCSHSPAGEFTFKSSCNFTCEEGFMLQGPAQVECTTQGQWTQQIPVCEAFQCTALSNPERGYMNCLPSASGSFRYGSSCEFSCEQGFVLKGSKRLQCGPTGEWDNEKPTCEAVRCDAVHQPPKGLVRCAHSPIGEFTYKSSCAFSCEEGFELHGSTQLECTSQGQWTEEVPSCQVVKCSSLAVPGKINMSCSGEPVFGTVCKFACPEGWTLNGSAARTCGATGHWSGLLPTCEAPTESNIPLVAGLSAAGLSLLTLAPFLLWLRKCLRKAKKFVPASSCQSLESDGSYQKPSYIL
Sequence of Tumor necrosis factor (Homo sapiens) (P01375 whole entry, looked up): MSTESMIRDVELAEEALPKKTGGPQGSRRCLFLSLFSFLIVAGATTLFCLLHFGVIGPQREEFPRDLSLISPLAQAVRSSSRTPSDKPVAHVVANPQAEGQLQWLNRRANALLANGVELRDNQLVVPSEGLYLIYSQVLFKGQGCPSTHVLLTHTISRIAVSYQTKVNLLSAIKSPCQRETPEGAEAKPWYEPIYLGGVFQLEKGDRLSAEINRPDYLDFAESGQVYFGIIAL

Take `c1ccc2sc(SNC3CCCCC3)nc2c1`: the outcome in assay [1] is “inactive”; in assay [2], “inactive”; in assay [3], “inactive”; with CD38, CD38 (gene 952) it was “inactive”; in the assay with CD40, CD40 (gene 958), “inactive”; in the assay with CD69, CD69 (gene 969), “inactive”. In addition, the result in [6], in assay [7], in assay [8] and in [10] was inactive. In addition, the half-maximal activity concentration (AC50) is 0.676 µM (active) in assay [4], 30.5 µM (active) in assay [5], 27 µM (active) in [9] and 29.2 µM (active) in [11].

For the molecule `CCOP(=O)(OCC)SCCSCC`, the outcome in assay [1], in assay [2], in assay [3], in assay [4], in assay [5] and in [12] was inactive. The outcome with CD38, CD38 (gene 952) was “inactive”; with CD40, CD40 (gene 958) it was “inactive”; with CD69, CD69 (gene 969) it was “inactive”; in assay [6] it was “inactive”; in assay [7], “inactive”; in assay [8], “inactive”. Further, the outcome in [9], in [11] and in assay [13] was inactive.

Take `OC(Cc1ccccc1Cl)(Cn1[nH]cnc1=S)C1(Cl)CC1` (stereo not drawn): the AC50 in [1] was 24.6 µM (active); in assay [2] it was 11.1 µM (active); with CD38, CD38 (gene 952), 20 µM (active); with CD40, CD40 (gene 958), 20 µM (active); in the assay with CD69, CD69 (gene 969), 14.1 µM (active); in [10], 3.97 µM (active). Also, in assay [11], the AC50 was 20 µM (active). Moreover, the result in assay [3], in [4], in [5], in assay [12], in [6] and in [7] was inactive. The outcome in [8] and in [9] was inactive.

As to `Oc1c(Br)cc(Br)cc1Br`, the outcome in assay [1], in assay [2], in assay [3], in assay [4], in assay [5] and in assay [12] was inactive. Also, the result in [6], in assay [8] and in assay [9] was inactive. Further, the concentration at half-maximal activity (AC50) with CD38, CD38 (gene 952) is 30.3 µM (active); with CD40, CD40 (gene 958), 20 µM (active); with CD69, CD69 (gene 969), 35 µM (active); in assay [7] it was 20 µM (active); in assay [11], 20 µM (active).

What is called AC50 is the concentration giving half of the maximal activity seen.
